# Assay results from PubChem BioAssay (NCI).
# About 79,000 compounds went through this panel and 15% of them were active in at least one assay; those are over-represented in the sample as a whole. Values without a mark were called inactive. Activity calls are given as the source filed them. Cut-off read from the data, not from the text of the source: active = growth inhibition above about 70%; inactive = the rest.
# Test: NCI Yeast Anticancer Drug Screen. Data for the wt1 strain (AID 149);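 note: 0% = growth of vehicle-treated wt1 cultures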
# Settings: S. cerevisiae wt1 strain (SPY 50644) growth inhibition, hits give high values
# Method: Growth inhibition of yeast strains with defined genetic alterations is measured as a screen for potential anti-cancer activity. Selected strains with alterations in DNA damage repair or cell cycle control were exposed to compounds and growth inhibition was measured relative to vehicle treated controls. The strain used in this assay is wt1
SMILES,growth inhibition (at 1.2 µM),growth inhibition (at 3.7 µM),growth inhibition (at 11.0 µM),growth inhibition (at 33.0 µM),growth inhibition (at 100.0 µM)
CS(=O)(=O)OCCN(CCOS(C)(=O)=O)c1ccc(C=O)cc1,0%,-19%,10%,28%,49%
O=[N+]([O-])c1ccc(-n2nc3ccc4c(no[n+]4[O-])c3[n+]2[O-])c([N+](=O)[O-])c1,-2%,-2%,-2%,0%,3%
c1cc2c(cc1C1OC[C@H]3[C@@H](c4ccc5c(c4)OCO5)OC[C@@H]13)OCO2 (stereo not given in full),-1%,-6%,1%,-20%,-8%
CCCN(CCC)c1c([N+](=O)[O-])cc(S(N)(=O)=O)cc1[N+](=O)[O-],10%,6%,18%,19%,7%
O=[N+]([O-])c1oc2ccc3ccccc3c2c1CCO,2%,14%,75% (active),97% (active),98% (active)
C/C(CCl)=N/NC1=NC(c2ccccc2Cl)P(=O)(NCCCNP2(=O)SC(N/N=C(/C)CCl)=NC2c2ccccc2Cl)S1 (stereo not given),3%,-4%,-5%,-3%,-1%
CCOP(=S)(S)OCC.[Pd],2%,55%,93% (active),89% (active),83% (active)
CO[C@H](/C(C)=C/C=C/C(C)=C/c1coc(C)n1)[C@H](C)[C@H]1C[C@@H](O)[C@@]2(C)O[C@H]2/C=C/[C@@H](C)[C@@H]2C[C@@H](CC(=O)O2)C[C@H]2O[C@@H]2C(=O)O1,7%,-2%,2%,15%,93% (active)
